From PubChem BioAssay (EPA / NIEHS)
Active and inactive are the calls of the source. Rule for the calls: active = hit-call score of the fitted dose curve at least 0.9, where 1 is the maximum; inactive = score below 0.9.

Test: ATG_PXRE_CIS: Attagene CIS-FACTORIAL HepG2 Assay for human Pregnane X Receptor Element (PXRE) (AID 2282957)
Settings: HepG2 Attagene CIS-FACTORIAL PXRE reporter, mRNA; actives raise or lower the signal
Summary of the method: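 Using HepG2 transfected with multiple reporter transcription units, endogenous factor-driven transcription was scored as reporter mRNA after 24 h exposure.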
For `COc1cc(C(C)C)ccc1C`, the outcome was “inactive”.
In the case of `O=C(O)c1cccnc1C(=O)O`, the outcome is reported as “inactive”.
In the case of `CCCC(=O)c1ccccc1`, the outcome is reported as “inactive”.
With `CCCCCCCCC=CCCCCCCCC1=NCCN1CCO` the AC50 was 60.6 µM (active).
With `C=C(C)[C@@H]1CC=C(C)C(=O)C1` the AC50 was 25.5 µM (active).
With `CC1(C)O[C@@H]2[C@@H](CO[C@@]3(COS(N)(=O)=O)OC(C)(C)O[C@@H]23)O1` the AC50 was 57.9 µM (active).
With `COc1cc(CCC(C)=O)ccc1O` the outcome was “inactive”.
In the case of `CC=Cc1ccc(OC)c(OC)c1`, the AC50 is reported as 19.5 µM (active).
With `CC[N+](C)(CC)CC` the outcome was “inactive”.
With `C[Si](C)(C)O[Si](C)(C)C` the outcome was “inactive”.
With `C=Cc1ccncc1` the AC50 was 33.1 µM (active).
With `CSc1c(Cl)c(Cl)c(Cl)c(Cl)c1Cl` the AC50 was 2.94 µM (active).
With `Clc1cc(Cl)c(-c2c(Cl)c(Cl)cc(Cl)c2Cl)cc1Cl` the AC50 was 3.45 µM (active).
For `CCOC(=O)CN`, the outcome was “inactive”.
In the case of `C=CCCCCCCCCCC`, the outcome is reported as “inactive”.
For `COC(=O)C=C(C)CCC=C(C)C`, the AC50 was 7.51 µM (active).
For `CCCCCCCCN1CCCC1=O`, the AC50 was 26.2 µM (active).
For `CS(=O)(=O)c1ccc(Cl)cc1`, the AC50 was 100 µM (active).
For `CC(C)CCOC(=O)c1ccccc1`, the outcome was “inactive”.
For `O=C(c1ccccc1)C(O)c1ccccc1` (centres undefined), the AC50 was 57 µM (active).
For `CCCCCCCCCCCCCC(=O)OCC(O)CO` (centres undefined), the outcome was “inactive”.
With `CCCCCCCCCCCCS(=O)(=O)Cl` the outcome was “inactive”.
For `CCCCCCC(C)(C)S`, the AC50 was 39 µM (active).
For `CCOc1ccc(NC(=O)CC(C)=O)cc1`, the outcome was “inactive”.
For `O=CCc1ccccc1`, the AC50 was 9.42 µM (active).
In the case of `O=P(O)(O)O`, the outcome is reported as “inactive”.

Test: ATG_RORE_CIS: Attagene CIS-FACTORIAL HepG2 Assay for human RAR-related Orphan Receptor Element (RORE) (AID 2282959)
Settings: HepG2 Attagene cis-factorial RORE reporter, mRNA; actives raise or lower the signal
Summary of the method: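 Transient MRTU transfection of human HepG2 liver cells (FuGene 6); 24 h compound exposure; TriZol RNA, oligo(dT) RT, PCR, FAM labeling, HpaI cut, CE fragment analysis. DMSO = negative control/baseline.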
For `O=C(O)c1cc(C(=O)O)cc([N+](=O)[O-])c1`, the outcome was “inactive”.
In the case of `O=C(Nc1ccc([N+](=O)[O-])cc1)Nc1ccc([N+](=O)[O-])cc1` (tested in a mixture with another compound), the outcome is reported as “inactive”.
In the case of `O=C1c2ccccc2C(=O)c2c(O)ccc(O)c21`, the outcome is reported as “inactive”.
In the case of `OCC#CCO`, the outcome is reported as “inactive”.
In the case of `Cc1ncc([N+](=O)[O-])n1CCO`, the outcome is reported as “inactive”.
With `CCC1(c2ccccc2)C(=O)NCNC1=O` the outcome was “inactive”.
With `OC[C@H]1O[C@@H](Oc2ccc(O)cc2)[C@H](O)[C@@H](O)[C@@H]1O` the outcome was “inactive”.
For `COS(=O)(=O)O`, the outcome was “inactive”.
In the case of `Cc1occc(=O)c1OC(=O)C(C)C`, the outcome is reported as “inactive”.
In the case of `CC1=NN(c2ccc(S(=O)(=O)O)cc2)C(=O)C1`, the outcome is reported as “inactive”.
In the case of `CC(C)NCC(O)COc1ccc(CC(N)=O)cc1` (centres undefined), the outcome is reported as “inactive”.
For `CC(C)OCCO`, the outcome was “inactive”.
With `CN(C)C(=O)Nc1ccc(Oc2ccc(Cl)cc2)cc1` the outcome was “inactive”.
In the case of `COc1cc(C(C)C)ccc1C`, the outcome is reported as “inactive”.
In the case of `O=C(O)c1cccnc1C(=O)O`, the outcome is reported as “inactive”.
For `CCCC(=O)c1ccccc1`, the outcome was “inactive”.
For `CCCCCCCCC=CCCCCCCCC1=NCCN1CCO`, the outcome was “inactive”.
In the case of `C=C(C)[C@@H]1CC=C(C)C(=O)C1`, the outcome is reported as “inactive”.
With `CC1(C)O[C@@H]2[C@@H](CO[C@@]3(COS(N)(=O)=O)OC(C)(C)O[C@@H]23)O1` the outcome was “inactive”.
For `COc1cc(CCC(C)=O)ccc1O`, the outcome was “inactive”.
With `CC=Cc1ccc(OC)c(OC)c1` the outcome was “inactive”.
With `CC[N+](C)(CC)CC` the outcome was “inactive”.
For `C[Si](C)(C)O[Si](C)(C)C`, the outcome was “inactive”.
In the case of `C=Cc1ccncc1`, the AC50 is reported as 10.2 µM (active).
In the case of `CSc1c(Cl)c(Cl)c(Cl)c(Cl)c1Cl`, the outcome is reported as “inactive”.
For `Clc1cc(Cl)c(-c2c(Cl)c(Cl)cc(Cl)c2Cl)cc1Cl`, the outcome was “inactive”.
In the case of `CCOC(=O)CN`, the outcome is reported as “inactive”.
With `C=CCCCCCCCCCC` the outcome was “inactive”.
In the case of `COC(=O)C=C(C)CCC=C(C)C`, the outcome is reported as “inactive”.
With `CCCCCCCCN1CCCC1=O` the outcome was “inactive”.
With `CS(=O)(=O)c1ccc(Cl)cc1` the outcome was “inactive”.
For `CC(C)CCOC(=O)c1ccccc1`, the outcome was “inactive”.
With `O=C(c1ccccc1)C(O)c1ccccc1` (centres undefined) the outcome was “inactive”.
With `CCCCCCCCCCCCCC(=O)OCC(O)CO` (centres undefined) the outcome was “inactive”.
In the case of `CCCCCCCCCCCCS(=O)(=O)Cl`, the outcome is reported as “inactive”.
In the case of `CCCCCCC(C)(C)S`, the outcome is reported as “inactive”.
For `CCOc1ccc(NC(=O)CC(C)=O)cc1`, the outcome was “inactive”.
In the case of `O=CCc1ccccc1`, the outcome is reported as “inactive”.
With `O=P(O)(O)O` the outcome was “inactive”.

Test: ATG_Sox_CIS: Attagene CIS-FACTORIAL HepG2 Assay for human SRY-box transcription factor (SOX) (AID 2282960)
Settings: HepG2 Attagene cis-factorial SOX reporter, mRNA; actives raise or lower the signal
Summary of the method: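 Endogenous factor activity in human liver HepG2 cells carrying transfected cis-regulated reporter units. RNA taken 24 h post-dose, reverse-transcribed, PCR-amplified and sized by capillary electrophoresis. Gain or loss of signal fitted relative to DMSO.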
In the case of `O=C(O)c1cc(C(=O)O)cc([N+](=O)[O-])c1`, the outcome is reported as “inactive”.
With `O=C(Nc1ccc([N+](=O)[O-])cc1)Nc1ccc([N+](=O)[O-])cc1` (tested in a mixture with another compound) the outcome was “inactive”.
For `O=C1c2ccccc2C(=O)c2c(O)ccc(O)c21`, the outcome was “inactive”.
In the case of `OCC#CCO`, the outcome is reported as “inactive”.
With `Cc1ncc([N+](=O)[O-])n1CCO` the outcome was “inactive”.
In the case of `CCC1(c2ccccc2)C(=O)NCNC1=O`, the outcome is reported as “inactive”.
With `OC[C@H]1O[C@@H](Oc2ccc(O)cc2)[C@H](O)[C@@H](O)[C@@H]1O` the outcome was “inactive”.
In the case of `COS(=O)(=O)O`, the outcome is reported as “inactive”.
For `Cc1occc(=O)c1OC(=O)C(C)C`, the outcome was “inactive”.
For `CC1=NN(c2ccc(S(=O)(=O)O)cc2)C(=O)C1`, the outcome was “inactive”.
For `CC(C)NCC(O)COc1ccc(CC(N)=O)cc1` (centres undefined), the outcome was “inactive”.
With `CC(C)OCCO` the outcome was “inactive”.
In the case of `CN(C)C(=O)Nc1ccc(Oc2ccc(Cl)cc2)cc1`, the outcome is reported as “inactive”.
In the case of `COc1cc(C(C)C)ccc1C`, the outcome is reported as “inactive”.
With `O=C(O)c1cccnc1C(=O)O` the outcome was “inactive”.
For `CCCC(=O)c1ccccc1`, the outcome was “inactive”.
In the case of `CCCCCCCCC=CCCCCCCCC1=NCCN1CCO`, the outcome is reported as “inactive”.
In the case of `C=C(C)[C@@H]1CC=C(C)C(=O)C1`, the outcome is reported as “inactive”.
With `CC1(C)O[C@@H]2[C@@H](CO[C@@]3(COS(N)(=O)=O)OC(C)(C)O[C@@H]23)O1` the outcome was “inactive”.
In the case of `COc1cc(CCC(C)=O)ccc1O`, the outcome is reported as “inactive”.
With `CC=Cc1ccc(OC)c(OC)c1` the outcome was “inactive”.
With `CC[N+](C)(CC)CC` the outcome was “inactive”.
With `C[Si](C)(C)O[Si](C)(C)C` the outcome was “inactive”.
With `C=Cc1ccncc1` the AC50 was 21.8 µM (active).
For `CSc1c(Cl)c(Cl)c(Cl)c(Cl)c1Cl`, the outcome was “inactive”.
In the case of `Clc1cc(Cl)c(-c2c(Cl)c(Cl)cc(Cl)c2Cl)cc1Cl`, the outcome is reported as “inactive”.
With `CCOC(=O)CN` the outcome was “inactive”.
For `C=CCCCCCCCCCC`, the outcome was “inactive”.
In the case of `COC(=O)C=C(C)CCC=C(C)C`, the outcome is reported as “inactive”.
In the case of `CCCCCCCCN1CCCC1=O`, the outcome is reported as “inactive”.
In the case of `CS(=O)(=O)c1ccc(Cl)cc1`, the outcome is reported as “inactive”.
For `CC(C)CCOC(=O)c1ccccc1`, the outcome was “inactive”.
With `O=C(c1ccccc1)C(O)c1ccccc1` (centres undefined) the outcome was “inactive”.
With `CCCCCCCCCCCCCC(=O)OCC(O)CO` (centres undefined) the outcome was “inactive”.
In the case of `CCCCCCCCCCCCS(=O)(=O)Cl`, the outcome is reported as “inactive”.
In the case of `CCCCCCC(C)(C)S`, the outcome is reported as “inactive”.
In the case of `CCOc1ccc(NC(=O)CC(C)=O)cc1`, the outcome is reported as “inactive”.
With `O=CCc1ccccc1` the outcome was “inactive”.
For `O=P(O)(O)O`, the outcome was “inactive”.
